Results published in PubChem BioAssay (EPA / NIEHS).
Calls of active or inactive are those of the source. Rule for the calls: active = hit-call score of the fitted dose curve at least 0.9, where 1 is the maximum; inactive = score below 0.9.

What was measured:
[1] = read-out: Monokine induced gamma interferon (MIG), CXCL9 (gene 4283); assay: BSK_3C_MIG: BioMAP Diversity Plus: 3C Assay for Monokine induced gamma interferon (MIG) Biomarker Activity (AID 2283021); conditions: primary human endothelial cells (HUVEC); actives raise or lower the signal
How it was run: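 After 24 h of treatment, human umbilical vein endothelial cultures (3C system) had their MIG biomarker level determined by ELISA, with DMSO serving as negative control.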

[2] = BSK_3C_SRB: Viability Assessment in the BioMAP Diversity Plus: 3C Assay (AID 2283023); conditions: primary human endothelial cells (HUVEC);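 note: fitted both ways against DMSO so a hit may be signal rise or drop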
How it was run: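 Primary human umbilical vein endothelial cells in the 3C system were read 24 h after compound dosing. Total protein was stained with 0.1% sulforhodamine B after 10% TCA fixation and read at 560 nm, with bidirectional fitting against DMSO as baseline.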

[3] = BSK_3C_Vis: BioMAP Diversity Plus: 3C Assay for Morphology Visualization (AID 2283025); conditions: primary human endothelial cells (HUVEC);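 note: fitted both ways so gain or loss versus DMSO counts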;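 for AC50: light microscopy image of cell morphology used as background control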
How it was run: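 Endothelial cells from human umbilical vein were treated with test chemicals for 24 h and inspected by light microscopy for changes in cell conformation.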

[4] = read-out: Pselectin, SELP (gene 6403); assay: BSK_4H_Pselectin: BioMAP Diversity Plus: 4H Assay for Pselectin Biomarker Activity (AID 2283026); conditions: primary human endothelial cells (HUVEC); actives raise or lower the signal
How it was run: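 Human vascular endothelium from umbilical vein; P-selectin measured by ELISA at 24 h post-dose, with cytotoxicity checked by sulforhodamine B total-protein staining in parallel cultures (0.1% SRB after 10% TCA fixation, read at 560 nm).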

[5] = BSK_4H_SRB: Viability Assessment in the BioMAP Diversity Plus: 4H Assay (AID 2283027); conditions: primary human endothelial cells (HUVEC);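 note: cells exposed to compound for 24 h before staining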;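 for AC50: curves fitted both ways versus DMSO so AC50 may be loss or gain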
How it was run: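 Human umbilical vein endothelial cells were dosed with chemical and, after 24 h, fixed with 10% TCA, stained with 0.1% sulforhodamine B, and read at 560 nm to give total protein as a cytotoxicity measure. Bidirectional fitting relative to DMSO control.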

[6] = BSK_BE3C_SRB: Viability Assessment in the BioMAP Diversity Plus: BE3C Assay (AID 2283028); conditions: primary human bronchial epithelial cells;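 for AC50: fitted both ways so AC50 may mark signal gain or loss versus DMSO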
How it was run: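 Human primary bronchial epithelial cells were exposed to test chemicals for 24 h. Total protein in parallel cultures was then measured by staining with 0.1% sulforhodamine B after 10% TCA fixation, with absorbance read at 560 nm. Activity was fitted bidirectionally against DMSO.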

[7] = read-out: Thrombomodulin, THBD (gene 7056); assay: BSK_3C_Thrombomodulin: BioMAP Diversity Plus: 3C Assay for Thrombomodulin Biomarker Activity (AID 2283029); conditions: primary human endothelial cells (HUVEC); actives raise or lower the signal
How it was run: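 Thrombomodulin ELISA, human primary HUVEC, 24 h post-dose; data fitted in both directions relative to DMSO.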

[8] = read-out: Urokinase-type plasminogen activator receptor (uPAR), PLAUR (gene 5329); assay: BSK_4H_uPAR: BioMAP Diversity Plus: 4H Assay for Urokinase-type plasminogen activator receptor (uPAR) Biomarker Activity (AID 2283030); conditions: primary human endothelial cells (HUVEC); actives raise or lower the signal
How it was run: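 Primary human umbilical vein endothelial cells were exposed to chemical for 24 h before cell-surface uPAR was quantified by ELISA. Activity was fitted bidirectionally against the DMSO negative control baseline.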

[9] = read-out: Vascular endothelial growth factor receptor 2 (Homo sapiens) (UniProt P35968); assay: BSK_4H_VEGFRII: BioMAP Diversity Plus: 4H Assay for Vascular endothelial growth factor receptor 2 (VEGFR2) Biomarker Activity (AID 2283031); conditions: primary human endothelial cells (HUVEC); actives raise or lower the signal
How it was run: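 Primary human umbilical vein endothelial cells in the BioMAP 4H system were dosed with test chemical, and 24 h later VEGFRII was measured by ELISA. Activity was fitted bidirectionally against DMSO as negative control and baseline.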

[10] = read-out: Human Leukocyte Antigen - DR isotype (HLADR), HLA-DRA (gene 3122); assay: BSK_BE3C_HLADR: BioMAP Diversity Plus: BE3C Assay for Human Leukocyte Antigen - DR isotype (HLADR) Biomarker Activity (AID 2283032); conditions: primary human bronchial epithelial cells; actives raise or lower the signal
How it was run: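 Signal came from an ELISA for HLA-DR in human bronchial epithelial primary cells harvested 24 h after treatment; gain- and loss-of-signal fitting used DMSO controls as reference.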

[11] = read-out: Vascular cell adhesion molecule 1 (VCAM1), VCAM1 (gene 7412); assay: BSK_4H_VCAM1: BioMAP Diversity Plus: 4H Assay for Vascular cell adhesion molecule 1 (VCAM1) Biomarker Activity (AID 2283033); conditions: primary human endothelial cells (HUVEC); actives raise or lower the signal;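 note: cell-surface VCAM-1 protein measured by ELISA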
How it was run: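 Endpoint derived from bidirectional fitting against DMSO controls of VCAM-1 ELISA signal in umbilical vein endothelial cells sampled at 24 h following treatment.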

[12] = read-out: Interferon-gamma inducible Protein 10 (IP10), CXCL10 (gene 3627); assay: BSK_BE3C_IP10: BioMAP Diversity Plus: BE3C Assay for Interferon-gamma inducible Protein 10 (IP10) Biomarker Activity (AID 2283034); conditions: primary human bronchial epithelial cells; actives raise or lower the signal
How it was run: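 Using primary human bronchial epithelial cultures, the assay captures IP-10 by ELISA one day (24 h) after exposure. Parallel SRB staining of total protein flags overt cytotoxicity. Fits run bidirectionally relative to DMSO.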

[13] = read-out: Monokine induced gamma interferon (MIG), CXCL9 (gene 4283); assay: BSK_BE3C_MIG: BioMAP Diversity Plus: BE3C Assay for Monokine induced gamma interferon (MIG) Biomarker Activity (AID 2283035); conditions: primary human bronchial epithelial cells; actives raise or lower the signal;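 note: MIG protein measured by ELISA in BE3C cultures after 24 h of dosing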
How it was run: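 ELISA read-out of MIG in human lung bronchial epithelial primary cultures, 24 h post-dosing. Bidirectional curve fit vs DMSO baseline.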

[14] = read-out: Transforming growth factor beta 1 (TGFb1), TGFB1 (gene 7040); assay: BSK_BE3C_TGFb1: BioMAP Diversity Plus: BE3C Assay for Transforming growth factor beta 1 (TGFb1) Biomarker Activity (AID 2283036); conditions: primary human bronchial epithelial cells; actives raise or lower the signal
How it was run: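 In this human primary bronchial epithelial system, an ELISA quantified TGF-b1 one day after dosing. Endpoint changes in either direction were fitted relative to DMSO.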

[15] = read-out: Plasminogen activator inhibitor-1 (PAI1), SERPINE1 (gene 5054); assay: BSK_BE3C_PAI1: BioMAP Diversity Plus: BE3C Assay for Plasminogen activator inhibitor-1 (PAI1) Biomarker Activity (AID 2283037); conditions: primary human bronchial epithelial cells; actives raise or lower the signal
How it was run: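 PAI-1 biomarker levels in treated human bronchial epithelial cells are determined by ELISA at 24 h. Both increases and decreases relative to DMSO are fitted.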

[16] = read-out: Urokinase-type plasminogen activator receptor (uPAR), PLAUR (gene 5329); assay: BSK_BE3C_uPAR: BioMAP Diversity Plus: BE3C Assay for Urokinase-type plasminogen activator receptor (uPAR) Biomarker Activity (AID 2283039); conditions: primary human bronchial epithelial cells; actives raise or lower the signal
How it was run: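 A uPAR ELISA serves as the readout, taken 24 h after treating primary human bronchial epithelial cells. Responses in either direction are fitted against DMSO, which defines baseline activity.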

[17] = read-out: Interleukin-6 (IL6), IL6 (gene 3569); assay: BSK_CASM3C_IL6: BioMAP Diversity Plus: CASM3C Assay for Interleukin-6 (IL6) Biomarker Activity for (AID 2283040); conditions: primary human coronary artery smooth muscle cells; actives raise or lower the signal
[18] = read-out: Matrix Metallopeptidase 1 (MMP1), MMP1 (gene 4312); assay: BSK_BE3C_MMP1: BioMAP Diversity Plus: BE3C Assay for Matrix Metallopeptidase 1 (MMP1) Biomarker Activity (AID 2283024); conditions: primary human bronchial epithelial cells; actives raise or lower the signal
How it was run: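 Dose cells, wait 24 h, run MMP1 ELISA; cells are human bronchial epithelial primaries. Both increases and decreases relative to DMSO counted.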

[19] = read-out: urokinase plasminogen activator (uPA), PLAU (gene 5328); assay: BSK_BE3C_uPA: BioMAP Diversity Plus: BE3C Assay for urokinase plasminogen activator (uPA) Biomarker Activity (AID 2283038); conditions: primary human bronchial epithelial cells; actives raise or lower the signal;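 note: uPA protein level quantified by ELISA in cell cultures; uPA read one day after compound addition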
How it was run: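 Human primary bronchial epithelial cells were exposed to chemical for 24 h, then uPA levels were measured by ELISA. Responses were fitted bidirectionally against DMSO as negative control and baseline. Parallel SRB staining of total protein gauged overt cytotoxicity.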

Measured: AC50

Cc1cnc(C2=NC(C)(C(C)C)C(=O)N2)c(C(=O)O)c1 (centres undefined)
active: [14] 4.93 µM
not listed: [18] | [19]
inactive: all other assays above

CCCC(=NOCC)C1=C(O)CC(CC(C)SCC)CC1=O (centres undefined)
active: [3] 39 µM
not listed: [11] | [18] | [19]
inactive: all other assays above

COc1cc(OC)nc(NC(=O)NS(=O)(=O)c2ncccc2OCC(F)(F)F)n1
not listed: [18] | [19]
inactive: all other assays above

CCNC(=O)NC(=O)C(C#N)=NOC
active: [17] 6.13 µM
not listed: [9] | [11]
inactive: all other assays above

N#Cc1c[nH]cc1-c1cccc2c1OC(F)(F)O2
active: [2] 11.6 µM | [3] 11.2 µM | [4] 11.7 µM | [5] 6.27 µM | [8] 14.7 µM
not listed: [11] | [19]
inactive: all other assays above

CCN(CC)C(=O)C(C)Oc1cccc2ccccc12 (centres undefined)
active: [2] 5.16 µM | [18] 5.25 µM | [3] 9.8 µM
not listed: [11]
inactive: all other assays above

CC(C)N1C(=O)N(c2ccccc2)CSC1=NC(C)(C)C
inactive: [1] | [7] | [9] | [13] | [14] | [15] | [19] | [17]
active: [2] 27.2 µM | [3] 16.3 µM | [4] 31.2 µM | [5] 31.2 µM | [6] 27.8 µM | [8] 31.7 µM | [10] 28.9 µM | [12] 30.4 µM | [16] 33.7 µM
